# From publication PMC4336329 (PLoS ONE, 2015)
# The whole screen tested about 310,000 compounds, of which about 14,000 (4.5%) showed an effect of 50% or more. The effect is printed as a negative number. Only a selection was taken, and strong results are over-represented in it overall.
# Molecular target: human ether-à-go-go-related gene (hERG) potassium channel (human, UniProt Q12809)
# Assay: primary screen, population patch clamp on CHO cells stably expressing hERG; higher = less effect of the substance
# 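Also: peak tail current of the secondary pulse compared with the same well before compound.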
# Chain of human ether-à-go-go-related gene (hERG) potassium channel (Q12809 whole entry, looked up): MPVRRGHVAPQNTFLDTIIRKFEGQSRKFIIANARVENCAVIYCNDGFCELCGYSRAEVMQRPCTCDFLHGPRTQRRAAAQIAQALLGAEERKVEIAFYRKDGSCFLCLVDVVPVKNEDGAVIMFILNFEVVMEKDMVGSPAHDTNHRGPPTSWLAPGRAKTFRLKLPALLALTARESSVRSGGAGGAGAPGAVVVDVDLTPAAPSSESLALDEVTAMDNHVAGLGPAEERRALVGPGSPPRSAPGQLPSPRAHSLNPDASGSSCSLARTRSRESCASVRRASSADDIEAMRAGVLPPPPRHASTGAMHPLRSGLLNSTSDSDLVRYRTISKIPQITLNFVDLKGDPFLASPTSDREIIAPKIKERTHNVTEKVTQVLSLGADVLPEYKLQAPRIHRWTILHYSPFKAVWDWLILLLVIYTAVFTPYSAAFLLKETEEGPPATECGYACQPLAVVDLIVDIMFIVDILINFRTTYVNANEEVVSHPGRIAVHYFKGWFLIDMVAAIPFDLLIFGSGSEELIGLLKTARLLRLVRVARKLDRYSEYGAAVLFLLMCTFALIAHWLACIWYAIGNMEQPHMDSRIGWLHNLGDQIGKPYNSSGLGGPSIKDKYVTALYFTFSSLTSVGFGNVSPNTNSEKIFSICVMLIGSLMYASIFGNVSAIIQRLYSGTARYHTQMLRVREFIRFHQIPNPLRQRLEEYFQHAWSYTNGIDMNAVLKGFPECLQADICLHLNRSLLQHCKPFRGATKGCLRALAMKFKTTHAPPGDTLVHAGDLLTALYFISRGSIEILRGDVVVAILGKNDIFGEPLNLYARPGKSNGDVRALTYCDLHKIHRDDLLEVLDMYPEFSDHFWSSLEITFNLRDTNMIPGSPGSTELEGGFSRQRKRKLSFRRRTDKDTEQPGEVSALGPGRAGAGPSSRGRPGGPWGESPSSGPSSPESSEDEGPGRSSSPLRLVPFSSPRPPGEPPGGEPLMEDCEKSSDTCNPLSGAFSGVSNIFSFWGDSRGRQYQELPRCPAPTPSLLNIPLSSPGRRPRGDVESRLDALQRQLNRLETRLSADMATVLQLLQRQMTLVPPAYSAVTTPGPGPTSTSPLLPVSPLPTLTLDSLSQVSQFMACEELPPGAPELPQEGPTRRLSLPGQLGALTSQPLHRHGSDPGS
row,Structure (SMILES),"hERG current change (%, negative = inhibition) at 10uM [%]"
1,COCCNS(=O)(=O)c1cc(-c2nn(C)c(=O)c3ccccc23)ccc1C,-28.9
2,CNC(=O)CSc1nnc(-c2ccco2)n1-c1ccc(C)cc1,-49.5
3,COc1cccc(CC(=O)NC2CCCN(Cc3ccccc3F)C2)c1 (stereo not drawn),-5.72
4,CC(=O)Nc1ccc(S(=O)(=O)N2CCC3(CC2)CC(=O)c2ccccc2O3)cc1,-36.6
5,Cc1ccc(C)c(OCc2cc(C(=O)N3C[C@@H](C)O[C@@H](C)C3)no2)c1,4.95
6,CC(C)Cn1c(N)c(C(=O)COC(=O)CN2C(=O)C3CC=CCC3C2=O)c(=O)n(C)c1=O (stereo not drawn),-4.23
7,COc1ccc(NC(=O)C(OC(=O)c2cnccn2)c2ccccc2)cc1Cl (stereo not drawn),24.7
8,Cc1oc(CC(C)C)cc1C(=O)NCCCC(=O)O,13.6
9,COc1cc2c(cc1OC)CN(c1ccc(F)cc1[N+](=O)[O-])CC2,-27.9
10,Cn1nnnc1SCC(=O)N1CCOCC1,16.2
11,O=C(COc1ccc(Cl)cc1)NCCNC(=O)c1cnccn1,5.3
12,Cc1c(NC(=O)CSc2n[nH]c(=O)n2-c2ccccc2)c(=O)n(-c2ccccc2)n1C,16.9
13,Cc1sc2ncnc(NCc3ccco3)c2c1C,-16.3
14,COc1cccc(NC(=O)CSc2nnnn2C(C)C)c1,2.64
15,Clc1ccc2noc(-c3ccccc3)c2c1,7.67
16,CCOc1ccccc1/C=N/Nc1cc(C)nc2ccc(C)cc12,8.9
17,O=C(NCCNc1ccc(Cl)cc1[N+](=O)[O-])c1cccnc1,-29.4
18,COc1ccc(NC(=O)CNc2cc(S(=O)(=O)N3CCOCC3)ccc2NCC2CCCO2)cc1 (stereo not drawn),-18.3
19,COC(=O)c1cc([N+](=O)[O-])ccc1N1CCN(Cc2ccccc2)CC1,-72.2
20,CCOc1ccc(N2C(=O)/C(=C/c3ccco3)N(C)C2=S)cc1,-4.46
21,CS(=O)(=O)N(CC(=O)N1CCN(Cc2ccccc2)CC1)c1cccc(Cl)c1,-63.8
22,Cc1occc1C(=O)N1CCCC(Nc2ccc(F)cc2)C1 (stereo not drawn),-3.68
23,COc1ccc(N2CCN(C(=O)c3cc(=O)[nH]c4ccccc34)CC2)cc1,-0.412
24,CNC(=S)NNC(=O)c1cccn(Cc2ccccc2)c1=O,19
25,COc1ccc(NC(=O)Cn2c(=O)n(-c3ccccc3)c(=O)c3sccc32)c(OC)c1,0.835
26,CCc1ccc(OCC(=O)NC(=S)Nc2ccc(C)cc2C)c(Br)c1,7.39

row,Structure (SMILES),"hERG current change (%, negative = inhibition) at 10uM [%]"
1,N#CC1=C(N)OC(c2ccccc2)=C(C#N)C1c1ccc2c(c1)OCO2 (stereo not drawn),14.3
2,CC1(C)O[C@@H]1COc1c2ccoc2cc2oc(=O)ccc12,-19.4
3,Cc1cc2cc(CNC(=O)Nc3ccc(Cl)c(Cl)c3)ccc2n1C,2.71
4,CC1=CC(C)(C)N=C(Nc2nc(C)c3cc(C)cc(C)c3n2)N1,-63.5
5,O=C(O)c1cccc2c1C(=O)N(CC1CCCO1)C2 (stereo not drawn),24.2
6,O=P(c1ccccc1)(c1ccccc1)c1nc(-c2ccc(Cl)cc2)oc1N1CCOCC1,-74.1
7,Cc1ccc(-c2nc3ccccn3c2NCc2ccc3c(c2)OCO3)cc1,-69.3
8,Clc1ccc(SCCCCN2CCNCC2)cc1.O=C(O)C(=O)O,-48.7
9,Cc1ccc(Cn2c(SCCN3CCOCC3)nc3c2c(=O)n(C)c(=O)n3C)cc1,-28
10,COc1cc(/C=C/c2[nH]c(=O)[nH]c(=O)c2[N+](=O)[O-])cc(OC)c1O,7.26
11,Cc1cccc(NC(=S)N(C)Cc2cn(C)c3ccccc23)c1,-7.49
12,CCOC(=O)C1CCN(CC(O)COC(CC)c2ccccc2)CC1.Cl (stereo not drawn),-63.7
13,COc1ccc(C)cc1-n1c(SCC(=O)Nc2cccc(C(=O)O)c2)nc2ccccc2c1=O,12
14,O=[N+]([O-])c1ccc(CN2CCN(c3ccc([N+](=O)[O-])cc3)CC2)cc1,-74.1
15,O=C(Nc1cc([N+](=O)[O-])ccc1N1CCOCC1)c1ccco1,-25.6
16,Clc1cccc(OCCN2CCN(CCOc3cccc(Cl)c3)CC2)c1,-70.8
17,Oc1ccccc1-c1nc(NCC2CCCO2)c2ccccc2n1 (stereo not drawn),19
18,O=C(CCCCl)Nc1nc(-c2ccc3c(c2)OCCO3)cs1,9.6
19,Fc1ccc(CNc2nc(-c3cccnc3)nc3ccccc23)cc1,-50.4
20,CC(=O)N1CCN(c2nc(-c3cccs3)nc3ccccc23)CC1,-63.2
21,COc1ccc(C(=O)N2CCN(C(=O)c3ccncc3)CC2)cc1,12.4
22,C/C(=N\NC(=O)c1cccc(S(=O)(=O)N2CCCC2)c1)c1ccc(C)cc1,-50.4
23,O=C(NCCN1CCOCC1)c1cc2sccc2n1Cc1ccc(F)cc1,-47
24,Cc1nc2cc(C(F)(F)F)ccc2n1C1CCN(CC(=O)NC(C)(C)C)CC1,-19.4
25,COc1c(Cl)cc(Cl)cc1C(=O)Nc1ccc(CN2CCCCC2)cc1,-65.1
